Experiment [1] is described as follows: IUF_NPC3_neuronal_differentiation_120hr: Leibniz Research Institute for Environmental Medicine (IUF) 120-hour Neuronal Differentiation Assay (NPC3) (AID 2284301; active = hit-call score of the fitted dose curve at least 0.9, where 1 is the maximum; inactive = score below 0.9). Put shortly:
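Primary human fetal neural progenitor spheres (GW 16-19, 0.3 mm) plated on poly-D-lysine/laminin in N2 medium, exposed from day 0 for 120 h with half-medium refresh at day 3. TUBB3+ cells as percent of Hoechst nuclei in migration area; DMSO baseline.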

A short description of experiment [2]: IUF_NPC4_neurite_length_120hr: Leibniz Research Institute for Environmental Medicine (IUF) 120-hour Neuronal Morphology Assay for Neurite Length (NPC4) (AID 2284302; active = hit-call score of the fitted dose curve at least 0.9, where 1 is the maximum; inactive = score below 0.9). An outline of the steps:
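Human fetal cortex (GW 16-19) neural progenitor spheres, 0.3 mm, were plated on poly-D-lysine/laminin in N2 differentiation medium and exposed from day 0 for 120 h, half-feeding at day 3. Mean TUBB3+ neurite length (µm) came from skeletonized images, relative to DMSO.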

Experiment [3] in a line: IUF_NPC4_neurite_area_120hr: Leibniz Research Institute for Environmental Medicine (IUF) 120-hour Neuronal Morphology Assay for Neurite Area (NPC4) (AID 2284305). Put shortly: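 Human fetal cortex-derived neural progenitor spheres (0.3 mm, GW 16-19) plated on poly-D-lysine/laminin in N2 differentiation medium and exposed from day 0 for 120 h across 7 concentrations plus solvent control. Neurite area is mean pixel area per TUBB3-positive neuron via skeletonization, analysed relative to DMSO.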

The nature of experiment [4]: IUF_NPC2-5_cytotoxicity_72hr: Cytotoxicity Assessment at 72 hours in the Leibniz Research Institute for Environmental Medicine (IUF) Neural Progenitor Cell Migration and Differentiation Assay for Cytotoxicity (NPC2-5) (AID 2284306).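 Note: LDH release into supernatant measured by resorufin fluorescence marking membrane damage.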 Put shortly:
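Human fetal (GW 16-19) neural progenitor spheres, 0.3 mm, plated on poly-D-lysine/laminin in N2 differentiation medium and exposed from day 0 to 7 concentrations plus solvent control (DMSO ≤0.1%). LDH-dependent resazurin-to-resorufin fluorescence in supernatant at 72 h.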

Experiment [5] can be described thus: IUF_NPC2-5_cytotoxicity_120hr: Cytotoxicity Assessment at 120 hours in the Leibniz Research Institute for Environmental Medicine (IUF) Neural Progenitor Cell Migration and Differentiation Assay (NPC2-5) (AID 2284307).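 For AC50: LDH released into supernatant as membrane damage marker via resorufin fluorescence.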 Put shortly: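 hNPC spheres on PDL/laminin, N2 medium, 37C; 7 concs + solvent control, DMSO ≤0.1%; 5-day exposure, half medium changed day 3. LDH in supernatant at 120 h, resazurin→resorufin fluorescence, gain-of-signal.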

Experiment [6] in a line: IUF_NPC2-5_cell_number_120hr: Cell Number Assessment at 120 hours in the Leibniz Research Institute for Environmental Medicine (IUF) Neural Progenitor Cell Migration and Differentiation Assay (NPC2-5) (AID 2284308; active = hit-call score of the fitted dose curve at least 0.9, where 1 is the maximum; inactive = score below 0.9;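 note: count of Hoechst-stained nuclei in migration zone around plated human neural progenitor spheres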). Put shortly: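 Hoechst-stained nuclei within the migration area were counted by automated high content imaging after 120 h. Single hNPC spheres differentiated on poly-D-lysine/laminin in DMEM/F12 (3:1) with 1% N2, compound present throughout, DMSO ≤0.1%.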

Experiment [7] is described as follows: IUF_NPC2-5_viability_120hr: Viability Assessment at 120 hours in the Leibniz Research Institute for Environmental Medicine (IUF) Neural Progenitor Cell Migration and Differentiation Assay (NPC2-5) (AID 2284312; active = hit-call score of the fitted dose curve at least 0.9, where 1 is the maximum; inactive = score below 0.9). An outline of the steps: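 Human fetal (GW 16-19) neural progenitor spheres of 0.3 mm were plated on poly-D-lysine/laminin in N2 differentiation medium and exposed from day 0 for 120 h, with half-medium refresh at day 3. Viability was read as alamar blue resazurin-to-resorufin fluorescence against DMSO.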

Experiment [8] is described as follows: IUF_NPC1_cytotoxicity_72hr: Cytotoxicity Assessment at 72 hours in the Leibniz Research Institute for Environmental Medicine (IUF) Neural Progenitor Cell Proliferation Assay (NPC1) (AID 2284332).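 Note: rising LDH signal means more cytotoxicity.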 An outline of the steps:
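Single human fetal cortex neural progenitor spheres (GW 16-19, 0.25-0.35 mm) in EGF/FGF proliferation medium were exposed to compound for 72 h at 37C without renewal. Medium LDH release was read as resorufin fluorescence and fitted as gain-of-signal.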

Experiment [9] is described as follows: CCTE_Mundy_HCI_iCellGluta_NOG_NeuronCount: CCTE's Neurite Outgrowth Assay in iCellGluta cells for Neuron Count, Mundy Lab (AID 2284340).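 Note: cells fixed about 48 h after compound addition.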 An outline of the steps: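 Neuron count read by automated high-content imaging of Hoechst 33342 and betaIII-tubulin/Alexa Fluor-488 labelling in human iPSC glutamatergic neurons. Activity fitted relative to DMSO.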
The nature of experiment [10]: CCTE_Mundy_HCI_iCellGluta_NOG_NeuriteCount: CCTE's Neurite Outgrowth Assay in iCellGluta cells for Neurite Count, Mundy Lab (AID 2284342).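 Note: chemical exposure about 48 hours starting 2 hours after plating.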
The target in experiment [11] is human Thyroid Receptor Alpha (TRa), THRA (gene 7067) (UniProt P10827). Nature of the experiment: NVS_NR_hTRa_Antagonist: NovaScreen (NVS) Nuclear Receptor Binding Assay for human Thyroid Receptor Alpha Antagonism (TRa) (AID 2283362).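 Note: activity is loss of signal relative to DMSO baseline.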 An outline of the steps: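 AlphaLISA chemiluminescent immunoassay readout, taken 1 h post-dosing in a cell-free system with extracted protein. Activity was scored as signal loss against DMSO negative control, from duplicate single-concentration (25 uM) testing followed by concentration-response follow-up.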
Sequence of human Thyroid Receptor Alpha (TRa), THRA (gene 7067) (P10827 whole entry, looked up): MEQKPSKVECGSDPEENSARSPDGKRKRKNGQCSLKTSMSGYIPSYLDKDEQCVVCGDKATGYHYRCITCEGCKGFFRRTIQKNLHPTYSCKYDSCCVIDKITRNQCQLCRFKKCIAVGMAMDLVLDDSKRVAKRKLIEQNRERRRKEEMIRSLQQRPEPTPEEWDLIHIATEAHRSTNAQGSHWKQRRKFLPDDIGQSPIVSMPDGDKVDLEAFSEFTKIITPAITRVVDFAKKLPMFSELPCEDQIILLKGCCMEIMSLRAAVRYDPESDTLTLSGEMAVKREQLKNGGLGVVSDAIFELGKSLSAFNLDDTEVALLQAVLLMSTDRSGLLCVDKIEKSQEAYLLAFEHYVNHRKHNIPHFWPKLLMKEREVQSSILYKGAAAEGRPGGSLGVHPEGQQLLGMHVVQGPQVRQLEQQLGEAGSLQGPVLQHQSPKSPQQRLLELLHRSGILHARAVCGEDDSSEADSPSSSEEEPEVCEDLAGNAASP

Experiment [12] has as its target Estrogen receptor (Homo sapiens) (UniProt P03372). The experiment is described as follows: NVS_NR_hER: NovaScreen (NVS) Nuclear Receptor Binding Assay for human Estrogen Receptor (ER) (AID 2283348). Put shortly:
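Cell-free radioligand binding with protein extracted from MCF7 cells; scintillation counting 18 hours after dosing. Loss of signal versus DMSO baseline read as displacement; primary single-concentration screen at 25 uM in duplicate, actives retested in concentration series.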

The target of experiment [13] is Androgen Receptor/SRC-1 Co-activator, AR (gene 367) (UniProt P10275). Nature of the experiment: OT_AR_ARSRC1_0960: Odyssey Thera (OT) 16-hour HEK293T Protein-Complementation Assay for Androgen Receptor/SRC-1 Co-activator (AID 2283353).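 Note: actives raise the signal above DMSO so potency reflects increased AR and SRC-1 complex.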 An outline of the steps:
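HEK293T cells stably expressing AR and SRC-1 fused to split Venus YFP fragments via (Gly4Ser)2 linkers were dosed for 16 h. Nuclear/cytoplasmic fluorescence ratio at 488 nm, ≥400 cells per image, fitted for gain of signal versus DMSO.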

Experiment [14] has the same target. Nature of the experiment: OT_AR_ARSRC1_0480: Odyssey Thera (OT) 8-hour HEK293T Protein-Complementation Assay for Androgen Receptor/SRC-1 Co-activator (AID 2283354).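 Note: hits raise the complementation signal above DMSO so AC50 marks enhancers.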 Put shortly:
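HEK293T cells stably expressing AR and SRC-1 fused to split Venus YFP fragments via (Gly4Ser)2 linkers were read 8 h after compound dosing. Complementation was imaged at 488 and 635nm, and nuclear/cytoplasmic fluorescence ratio (488nm) was taken over ≥400 cells; gain-of-signal versus DMSO.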

Experiment [15] concerns the target Agonist Androgen Response Element (ARE), AR (gene 367) (UniProt P10275). The experiment is described as follows: OT_AR_ARELUC_AG_1440: Odyssey Thera (OT) 24-hour CHO-K1 Luciferase Assay for Agonist Androgen Response Element (ARE) (AID 2283379). Put shortly: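 Seed CHO-K1 cells; dose compounds for 24 h; add D-luciferin plus ATP in PBS; read luminescence. Signal increase relative to vehicle defines agonist activity, with at least 3 replicate wells per sample.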

A further experiment addresses AR (gene 367) (UniProt P10275). Nature of the experiment: ACEA_AR_antagonist_80hr: ACEA Biosciences xCELLigence Real-Time Cell Analysis on Androgen Receptor Antagonism for Proliferation (AID 2283787).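 Note: 22Rv1 human prostate cancer cells with growth followed by electrical impedance; hits lower the impedance growth signal relative to DMSO.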 Put shortly:
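Impedance readout (RT-CES), 80 h post-dose; loss-of-signal vs DMSO baseline. 22Rv1 cells in assay medium. Compounds: 8-pt 1:4 series, max 100 uM final, up to 0.5% DMSO; n = 2.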

Experiment [16] deals with Nucleoli Translocation, AR (gene 367) (UniProt P10275). Nature of the experiment: UPITT_HCI_U2OS_AR_TIF2_Nucleoli_Agonist: University of Pittsburgh U2OS Androgen Receptor-Transcriptional Intermediary Factor 2 (AR-TIF2) Agonism High Content Imaging Assay for Nucleoli Translocation (AID 2283998). An outline of the steps:
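RFP-AR / GFP-TIF2 cells; cpds diluted in serum-free medium; single-point screen 20 uM final (0.2% DMSO), actives confirmed in triplicate; conc-response 0.195–50 uM final (0.5% DMSO). Readout: nucleolar red fluorescence, positive direction vs DMSO.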

Experiment [17] has as its target Ratio of Nucleoli Translocation and Cytoplasm, AR (gene 367) (UniProt P10275). The experiment is described as follows: UPITT_HCI_U2OS_AR_TIF2_Nucleoli_Cytoplasm_Ratio_Antagonist: University of Pittsburgh U2OS Androgen Receptor-Transcriptional Intermediary Factor 2 (AR-TIF2) Antagonism High Content Imaging Assay for Ratio of Nucleoli Translocation and Cytoplasm (AID 2283999).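 Note: antagonists lower the DHT-driven ratio of nucleolar to cytoplasmic red signal.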 Put shortly: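 U2OS cells expressing RFP-tagged human AR and GFP-tagged TIF2; compounds tested at 20 uM final (0.2% DMSO) in primary screen, 0.195–50 uM (0.5% DMSO) for concentration response. Readout: nucleolar-to-cytoplasmic red fluorescence ratio by high-content imaging, fitted relative to DHT.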

The target is the same in experiment [18]. Nature of the experiment: UPITT_HCI_U2OS_AR_TIF2_Nucleoli_Cytoplasm_Ratio_Agonist: University of Pittsburgh U2OS Androgen Receptor-Transcriptional Intermediary Factor 2 (AR-TIF2) Agonism High Content Imaging Assay for Ratio of Nucleoli Translocation and Cytoplasm (AID 2284000).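 Note: hits raise the red nucleolar to cytoplasm ratio above vehicle.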 An outline of the steps: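 U2OS cells expressing RFP-tagged human AR and GFP-tagged TIF2 were imaged by high-content fluorescence microscopy. The endpoint is the ratio of nucleolar to cytoplasmic red fluorescence, fitted for gain of signal relative to DMSO. Concentration-response spanned 0.195 to 50 uM final (0.5% DMSO).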

Experiment [19] can be described thus: CEETOX_H295R_OHPREG: CeeTox H295R High-throughput Steroidogenesis Assay for OH-Pregnenolone (OHPREG) (AID 2283434; active = hit-call score of the fitted dose curve at least 0.9, where 1 is the maximum; inactive = score below 0.9). The note with it: actives raise or lower the signal. Put shortly: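 Human adrenal H295R cells were prestimulated 48 h with 10 uM forskolin, then exposed 48 h to chemical in 0.1% DMSO. Medium 17alpha-hydroxypregnenolone was quantified by HPLC-MS/MS after MTBE extraction; bidirectional fitting versus DMSO baseline.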

For orientation: AC50 means the midpoint of the concentration-response curve, whichever way the signal moves.

Results filed as inconclusive are left out. Activity calls are given as the source filed them. Rule for the calls, unless noted: active = hit-call score of the fitted dose curve at least 0.9, where 1 is the maximum; inconclusive = response in the unintended direction; inactive = score below 0.9.

Sequence of Estrogen receptor (Homo sapiens) (P03372 whole entry, looked up): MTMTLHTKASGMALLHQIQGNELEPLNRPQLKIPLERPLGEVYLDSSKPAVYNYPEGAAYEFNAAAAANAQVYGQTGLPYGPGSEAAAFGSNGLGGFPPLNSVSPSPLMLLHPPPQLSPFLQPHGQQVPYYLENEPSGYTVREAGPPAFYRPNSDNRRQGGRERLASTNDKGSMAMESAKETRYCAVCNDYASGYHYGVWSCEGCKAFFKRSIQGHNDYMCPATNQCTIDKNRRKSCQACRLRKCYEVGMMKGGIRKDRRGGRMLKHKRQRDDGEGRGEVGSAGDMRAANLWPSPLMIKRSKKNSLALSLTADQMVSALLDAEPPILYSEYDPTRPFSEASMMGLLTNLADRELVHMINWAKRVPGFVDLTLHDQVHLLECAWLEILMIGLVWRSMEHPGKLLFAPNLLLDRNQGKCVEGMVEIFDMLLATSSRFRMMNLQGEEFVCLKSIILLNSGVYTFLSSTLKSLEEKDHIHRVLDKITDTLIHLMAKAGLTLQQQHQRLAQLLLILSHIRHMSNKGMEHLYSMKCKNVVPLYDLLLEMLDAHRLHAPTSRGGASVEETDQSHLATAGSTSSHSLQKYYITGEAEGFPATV
Sequence of Ratio of Nucleoli Translocation and Cytoplasm, AR (gene 367) (P10275 whole entry, looked up): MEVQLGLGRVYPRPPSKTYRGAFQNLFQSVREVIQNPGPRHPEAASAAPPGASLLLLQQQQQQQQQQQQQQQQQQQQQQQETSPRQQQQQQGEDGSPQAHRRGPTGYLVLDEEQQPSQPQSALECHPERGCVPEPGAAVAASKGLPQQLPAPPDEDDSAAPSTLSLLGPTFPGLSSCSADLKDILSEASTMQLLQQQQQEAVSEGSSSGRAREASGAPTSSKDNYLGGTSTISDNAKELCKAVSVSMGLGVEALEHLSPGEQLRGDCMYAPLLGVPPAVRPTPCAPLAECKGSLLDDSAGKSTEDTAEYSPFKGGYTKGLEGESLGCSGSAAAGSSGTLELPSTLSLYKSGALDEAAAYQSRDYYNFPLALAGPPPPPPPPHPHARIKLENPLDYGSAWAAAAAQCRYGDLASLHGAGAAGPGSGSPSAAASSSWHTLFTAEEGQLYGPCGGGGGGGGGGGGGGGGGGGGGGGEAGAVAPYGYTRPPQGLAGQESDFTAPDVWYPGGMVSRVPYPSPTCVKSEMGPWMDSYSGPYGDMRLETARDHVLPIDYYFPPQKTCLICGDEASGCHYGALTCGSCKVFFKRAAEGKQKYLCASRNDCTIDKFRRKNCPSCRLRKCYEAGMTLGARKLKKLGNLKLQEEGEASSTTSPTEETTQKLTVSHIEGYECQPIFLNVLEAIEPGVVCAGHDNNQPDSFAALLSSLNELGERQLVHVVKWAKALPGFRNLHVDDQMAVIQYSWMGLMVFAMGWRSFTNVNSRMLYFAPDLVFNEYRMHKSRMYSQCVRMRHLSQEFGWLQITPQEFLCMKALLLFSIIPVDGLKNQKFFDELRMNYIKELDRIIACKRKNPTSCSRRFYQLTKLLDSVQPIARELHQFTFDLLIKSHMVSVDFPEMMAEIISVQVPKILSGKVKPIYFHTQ
Sequence of Agonist Androgen Response Element (ARE), AR (gene 367) (P10275 whole entry, looked up): as above
Sequence of Androgen Receptor/SRC-1 Co-activator, AR (gene 367) (P10275 whole entry, looked up, the tested form may be a part): as the sequence (P10275 whole entry, looked up) above
Sequence of Nucleoli Translocation, AR (gene 367) (P10275 whole entry, looked up): as above
Sequence of AR (gene 367) (P10275 whole entry, looked up): as above

For the compound `CN(C)CCC(c1ccc(Cl)cc1)c1ccccn1` (stereo not given), the outcome in experiment [1], in [2], in [3], in experiment [4], in experiment [5] and in experiment [6] was inactive. The compound was called inactive in [7], in experiment [8], in experiment [9] and in [10].
`C=C1CC[C@H]2C[C@@H]1C2(C)C`: the compound was called inactive in experiment [11].
Consider `c1cc(N(CC2CO2)CC2CO2)ccc1Cc1ccc(N(CC2CO2)CC2CO2)cc1` (stereo not given), for which, in experiment [12], the result was inactive.
For the compound `Cc1cc(C)c(S(=O)(=O)O)cc1N=Nc1cc(S(=O)(=O)O)c2ccccc2c1O`, the call (in experiment [13]; in experiment [14]; in [15]; with AR (gene 367); in experiment [16]; in experiment [17]) was inactive. Besides, the result in [18] was inactive. Also, the half-maximal activity concentration (AC50) in experiment [11] is 29.5 µM (active).
Turning to `CCCCOC(=O)COc1ccc(Cl)cc1Cl`, the compound was classed as inactive in experiment [19].
On the same count and under the same terms, next, `Cc1cc(O)cc(C)c1Cl`: “inactive”.
Regarding `CO[Si](CCCNCCN)(OC)OC`, the result (in [13]; in [14]; in [15]; with AR (gene 367); in experiment [16]; in experiment [17]) was inactive. The result in experiment [18] was inactive.
Regarding `Oc1cccc2ccccc12`, the call in experiment [1], in experiment [2], in experiment [3], in [4], in experiment [6] and in experiment [7] was inactive. Moreover, the outcome in [8] was inactive. Moreover, the AC50 in [5] was 0.216 µM (active).
For the compound `CC1=NN(c2cc(Cl)c(S(=O)(=O)O)cc2Cl)C(=O)C1N=Nc1ccc(S(=O)(=O)O)cc1` (stereo not given), the result in experiment [11] was inactive.
Take `O=C(c1ccccc1)c1ccccc1O`: the outcome (in [13]; in [14]; in experiment [15]; with AR (gene 367); in experiment [16]; in [17]) was inactive. Also, the result in experiment [18] was inactive.
Take `Oc1ccc(Oc2ccccc2)cc1`: the AC50 in [12] is 6.92 µM (active).
In the case of `NC(N)=Nc1nc(CSCCC(N)=NS(N)(=O)=O)cs1`, the call in experiment [1], in [2], in experiment [3], in experiment [4], in [5] and in [6] was inactive. In addition, the outcome in experiment [7], in [8], in [9] and in experiment [10] was inactive.
With `c1ccc(CNc2ncnc3nc[nH]c23)cc1`, in [19], the outcome was inactive.
As to `CC1(C)S[C@@H]2[C@H](NC(=O)[C@H](N)c3ccccc3)C(=O)N2[C@H]1C(=O)O`, the result in experiment [9] and in experiment [10] was inactive.
For `CC(=O)O[C@]1(C(C)=O)CC[C@H]2[C@@H]3C=C(C)C4=CC(=O)CC[C@]4(C)[C@H]3CC[C@@]21C`, in experiment [12], the outcome was inactive.

(Values after PubChem BioAssay (EPA / NIEHS).)
